Active and inactive are the calls of the source.

One assay has as its target Albumin (Bos taurus) (UniProt P02769). The assay can be described thus: compounds binding labelled BSA control protein – biochemical, small-molecule microarray, Alexa647 label, 635/667 nm fluorescence, artefact control for SMM control protein annotation, profiling panel (AID 1118).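 Also: score merges 667 nm emission intensity and signal-to-noise per printed compound spot.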 The note with it: BSA-A647 binding, fluorescence 635 nm, higher = more signal.
The nature of assay [1]: probe aXIP binding to arrayed compounds – biochemical, NeuroSMM set, 635/667 nm fluorescence, primary screen (AID 1119).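 Also: probe is the protein aXip251-270 applied at 1 µg/mL to compound-printed slides; binding of probe to printed compounds measured as 667 nm fluorescence plus signal to noise.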 The note with it: small-molecule microarray, higher = more signal, called active from +8 up or from −8 down.
Assay [2] in a line: probe aNOTCH3 binding on compound microarray – biochemical, small-molecule microarray, 635/667 nm fluorescence, primary screen (AID 1120).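 Also: probe is a biotin-tagged antibody raised against NOTCH3 rather than NOTCH3 protein; score merges spot fluorescence near 667 nm with spot signal to noise.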 As to conditions: higher = more signal.
Assay [3] can be described thus: probe aNOTCH2 binding on compound microarray – biochemical, small-molecule microarray, 635/667 nm fluorescence, primary screen (AID 1121).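 Also: score merges feature fluorescence read at 667 nm with its signal to noise.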 As to conditions: higher = more signal.
The target in assay [4] is Carbonic anhydrase 2 (Homo sapiens) (UniProt P00918). The assay can be described thus: compounds binding carbonic anhydrase 2 – biochemical, small-molecule microarray, Alexa647-labelled CAII, profiling panel (AID 1122). As to conditions: CAII-A647 binding fluorescence, higher = more signal.
The nature of assay [5]: COS7 lysate on small-molecule microarray, probe aHis, 635 nm (AID 1123).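 Also: z-score combines 667nm fluorescence intensity with signal-to-noise per printed compound spot.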 The note with it: COS7 cell lysate, fluorescence, higher = more signal.
Assay [6] in a line: probe aLAP1 signal on lysate-treated microarray – cell lysate, small-molecule microarray, COS7 lysate, primary screen (AID 1124).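 Also: lysate comes from COS7 cells expressing LAP1 and is applied at 0.3 µg/mL; score merges spot fluorescence near 667 nm with signal-to-noise over triplicate slides.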 The note with it: probe aLAP1, fluorescence, higher = more signal.
The test system of the next assay is Sam68 (KHDRBS1). Put plainly: compounds binding KHDRBS1 protein – biochemical, small-molecule microarray, 635 nm fluorescence, primary screen (AID 1125).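 Also: score merges 667 nm channel intensity with signal to noise over triplicate slides.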 As to conditions: higher = more signal.
Assay [7] has as its system Chordin-like protein 2 (CHRDL2). Put plainly: compounds binding chordin-like 2 – biochemical, small-molecule microarray, 635 nm fluorescence, primary screen (AID 1126).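 Also: printed compound slides probed with Chrdl2 protein at 4 µg/mL for 1 h at 4 C; score merges 667 nm emission intensity with signal to noise over three replicate slides.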 As to conditions: fluorescence 635 nm, higher = more signal.
For assay [8], the target named is Concanavalin-A (Canavalia ensiformis) (UniProt P02866). The assay can be described thus: compounds binding concanavalin A lectin – biochemical, small-molecule microarray, Alexa647 label, 635 nm, artefact control for SMM control protein annotation, primary screen (AID 1127).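 Also: z combines 667 nm emission intensity with signal-to-noise across three replicate slides.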 The note with it: ConA-A647 binding fluorescence, higher = more signal.
Sequence of Concanavalin-A (Canavalia ensiformis) (P02866 whole entry, looked up): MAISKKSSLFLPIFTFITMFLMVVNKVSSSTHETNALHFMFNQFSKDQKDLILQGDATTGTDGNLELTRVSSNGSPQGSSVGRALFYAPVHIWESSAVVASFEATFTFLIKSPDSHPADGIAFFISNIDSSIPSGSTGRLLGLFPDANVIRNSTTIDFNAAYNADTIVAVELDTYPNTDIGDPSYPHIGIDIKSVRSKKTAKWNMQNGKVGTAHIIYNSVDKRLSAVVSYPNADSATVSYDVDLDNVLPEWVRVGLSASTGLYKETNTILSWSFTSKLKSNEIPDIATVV
The nature of assay [9]: compounds binding Alexa647 anti-His antibody – biochemical, small-molecule microarray, 635 nm fluorescence, artefact control for SMM control protein annotation, primary screen (AID 1128).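 Also: score merges feature fluorescence with signal-to-noise for each printed compound spot.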 As to conditions: higher = more signal.
Assay [10] concerns Human papillomavirus type 1a E7 protein (residues 1-88). The assay can be described thus: HPV1a E7 small-molecule binders, primary screen, biochemical, small-molecule microarray, residues 1-88, 635 nm (AID 1129). The note with it: small-molecule microarray binding, fluorescence 635 nm; higher = more signal.
In assay [11] the target is Focal adhesion kinase 1 (Homo sapiens) (UniProt Q05397). Put plainly: PTK2 protein binding on printed compound slides – biochemical, small-molecule microarray, 635/667 nm fluorescence, BSA, DTT, primary screen (AID 1130).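 Also: composite of spot emission at 667 nm and signal to noise over triplicate slides.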 The note with it: 635 nm fluorescence, higher = more signal.
Sequence of Focal adhesion kinase 1 (Homo sapiens) (Q05397 whole entry, looked up): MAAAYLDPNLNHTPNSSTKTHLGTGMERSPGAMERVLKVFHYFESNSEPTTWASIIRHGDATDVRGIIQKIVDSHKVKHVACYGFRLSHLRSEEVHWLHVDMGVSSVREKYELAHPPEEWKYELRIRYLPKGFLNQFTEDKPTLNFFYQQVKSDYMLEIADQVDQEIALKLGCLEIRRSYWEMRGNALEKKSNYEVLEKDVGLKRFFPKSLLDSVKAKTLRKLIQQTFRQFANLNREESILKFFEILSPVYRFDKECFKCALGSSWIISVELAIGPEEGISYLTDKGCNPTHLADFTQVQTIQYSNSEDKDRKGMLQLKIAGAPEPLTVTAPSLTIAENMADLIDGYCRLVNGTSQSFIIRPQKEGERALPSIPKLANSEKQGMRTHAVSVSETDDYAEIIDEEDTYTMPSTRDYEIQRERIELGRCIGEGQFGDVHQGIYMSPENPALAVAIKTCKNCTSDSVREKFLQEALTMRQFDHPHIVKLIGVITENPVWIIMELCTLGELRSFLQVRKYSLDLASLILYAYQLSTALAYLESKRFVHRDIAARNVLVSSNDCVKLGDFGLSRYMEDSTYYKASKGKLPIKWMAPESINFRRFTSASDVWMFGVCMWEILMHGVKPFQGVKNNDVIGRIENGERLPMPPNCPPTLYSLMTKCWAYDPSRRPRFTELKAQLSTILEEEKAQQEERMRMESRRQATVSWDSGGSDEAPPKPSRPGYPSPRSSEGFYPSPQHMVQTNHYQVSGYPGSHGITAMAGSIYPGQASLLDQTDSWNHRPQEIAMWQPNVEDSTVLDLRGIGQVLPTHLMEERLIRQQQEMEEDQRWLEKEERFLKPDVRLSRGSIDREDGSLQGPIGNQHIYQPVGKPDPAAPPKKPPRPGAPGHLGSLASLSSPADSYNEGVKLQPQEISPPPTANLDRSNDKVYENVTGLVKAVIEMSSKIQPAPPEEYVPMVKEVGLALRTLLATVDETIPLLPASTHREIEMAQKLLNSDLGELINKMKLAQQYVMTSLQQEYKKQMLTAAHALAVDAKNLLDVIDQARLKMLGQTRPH
The subject of assay [12] is Fibrinogen (Alexa647-labelled). Put plainly: Alexa647-fibrinogen binding to printed small molecules – biochemical, small-molecule microarray, 635/667 nm fluorescence, artefact control for SMM control-protein annotation, profiling panel (AID 1131).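 Also: z-score merges 667 nm fluorescence with per-spot signal-to-noise over triplicate slides.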 As to conditions: fibrinogen-A647 binding fluorescence, higher = more signal.
Assay [13] has as its target Follistatin (Homo sapiens) (UniProt P19883). The assay can be described thus: FST protein binding to printed compounds – biochemical, small-molecule microarray, 635/667 nm fluorescence, primary screen (AID 1132). As to conditions: 635 nm fluorescence, higher = more signal.
The target in assay [14] is Fibroblast growth factor 2 (Homo sapiens) (UniProt P09038). The assay can be described thus: basic fibroblast growth factor binding to printed compounds – biochemical, small-molecule microarray, 635/667 nm fluorescence, primary screen (AID 1133). As to conditions: FGF2, fluorescence 635/667, higher = more signal.
Sequence of Fibroblast growth factor 2 (Homo sapiens) (P09038 whole entry, looked up): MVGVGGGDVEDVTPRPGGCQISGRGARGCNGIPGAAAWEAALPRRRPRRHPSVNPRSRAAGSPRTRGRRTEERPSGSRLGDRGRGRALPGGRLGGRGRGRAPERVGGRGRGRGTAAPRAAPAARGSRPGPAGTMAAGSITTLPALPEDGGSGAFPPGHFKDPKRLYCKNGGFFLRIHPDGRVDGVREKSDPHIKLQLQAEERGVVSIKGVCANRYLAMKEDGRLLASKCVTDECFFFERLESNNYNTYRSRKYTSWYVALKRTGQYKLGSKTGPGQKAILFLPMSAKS
Assay [15] is described as follows: JC-1 mitochondrial potential readout, lung cancer cells – cell-based, A549, JC-1 fluorescence, basal, 24 h, 100 nL, profiling panel (AID 1138).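 Also: A549 lung adenocarcinoma cells under basal conditions with no added stimulus; test concentration not given here.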 As to conditions: higher = more signal.
Another assay concerns Lefty1. The assay can be described thus: Lefty1 protein binding to printed compounds – biochemical, small-molecule microarray, 635/667 nm fluorescence, primary screen (AID 1139). As to conditions: fluorescence 635/667, higher = more signal.
Assay [16] relates to wheat germ agglutinin (Triticum aestivum), Alexa647-labelled. Put plainly: Alexa647-WGA lectin binding to printed small molecules – biochemical, small-molecule microarray, 635/667 nm fluorescence, artefact control for SMM control-protein annotation, profiling panel (AID 1140).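 Also: score merges 667 nm feature emission with signal to noise over triplicate slides.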 As to conditions: WGA-A647 binding, 635 nm fluorescence, higher = more signal.
Assay [17] deals with Luciferin 4-monooxygenase (Photinus pyralis) (UniProt P08659). The assay can be described thus: inhibition of purified Photinus pyralis luciferase – biochemical, luminescence, purified enzyme, 2006 set, primary screen (AID 1141).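 Also: cell-free assay with purified firefly luciferase at 100 ng per well in PBS; test concentration not given here.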 The note with it: purified firefly luciferase, SteadyGlo luminescence, 30 min; higher = more signal, called active from +8 up or from −8 down.
Sequence of Luciferin 4-monooxygenase (Photinus pyralis) (P08659 whole entry, looked up): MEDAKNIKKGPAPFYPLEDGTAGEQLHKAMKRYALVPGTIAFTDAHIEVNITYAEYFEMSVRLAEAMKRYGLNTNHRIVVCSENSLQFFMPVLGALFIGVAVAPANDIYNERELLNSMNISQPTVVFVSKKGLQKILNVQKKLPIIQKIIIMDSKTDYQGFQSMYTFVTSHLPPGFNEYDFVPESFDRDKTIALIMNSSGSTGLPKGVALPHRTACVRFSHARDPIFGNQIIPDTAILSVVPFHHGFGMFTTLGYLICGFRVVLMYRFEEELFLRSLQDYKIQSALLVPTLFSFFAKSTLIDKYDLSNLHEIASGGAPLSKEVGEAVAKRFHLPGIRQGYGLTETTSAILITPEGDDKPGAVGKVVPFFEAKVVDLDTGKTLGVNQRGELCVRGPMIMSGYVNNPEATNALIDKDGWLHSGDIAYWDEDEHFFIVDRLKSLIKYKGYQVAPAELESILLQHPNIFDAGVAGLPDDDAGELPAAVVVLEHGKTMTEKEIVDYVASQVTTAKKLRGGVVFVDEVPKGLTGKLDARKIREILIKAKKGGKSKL

Sequence of Follistatin (Homo sapiens) (P19883 whole entry, looked up): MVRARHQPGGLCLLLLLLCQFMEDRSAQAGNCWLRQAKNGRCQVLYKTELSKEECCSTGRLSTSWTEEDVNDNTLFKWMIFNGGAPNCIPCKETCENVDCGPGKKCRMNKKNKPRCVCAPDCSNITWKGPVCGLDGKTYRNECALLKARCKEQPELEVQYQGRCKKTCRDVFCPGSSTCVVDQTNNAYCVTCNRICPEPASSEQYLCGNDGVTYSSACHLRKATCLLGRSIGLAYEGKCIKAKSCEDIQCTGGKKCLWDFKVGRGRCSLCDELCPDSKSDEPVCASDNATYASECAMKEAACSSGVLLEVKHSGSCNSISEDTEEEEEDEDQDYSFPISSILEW
Sequence of Albumin (Bos taurus) (P02769 whole entry, looked up): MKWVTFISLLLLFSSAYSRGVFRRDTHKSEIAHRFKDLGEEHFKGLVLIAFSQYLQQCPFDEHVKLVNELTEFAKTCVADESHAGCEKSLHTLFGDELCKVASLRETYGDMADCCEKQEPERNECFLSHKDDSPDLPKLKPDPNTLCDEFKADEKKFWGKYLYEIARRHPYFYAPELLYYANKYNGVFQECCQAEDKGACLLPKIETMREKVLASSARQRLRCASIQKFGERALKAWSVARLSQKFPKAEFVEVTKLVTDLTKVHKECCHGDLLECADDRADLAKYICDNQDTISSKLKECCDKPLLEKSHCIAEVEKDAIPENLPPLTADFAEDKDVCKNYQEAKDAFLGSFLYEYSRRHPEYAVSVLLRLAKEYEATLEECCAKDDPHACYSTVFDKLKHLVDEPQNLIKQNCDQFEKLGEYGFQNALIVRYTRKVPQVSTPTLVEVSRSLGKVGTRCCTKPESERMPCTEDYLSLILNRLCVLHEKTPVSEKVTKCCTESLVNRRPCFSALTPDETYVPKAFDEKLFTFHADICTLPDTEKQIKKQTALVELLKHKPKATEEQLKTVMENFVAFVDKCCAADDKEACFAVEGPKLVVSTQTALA

Turning to `O=C1C=C(c2ccccc2)C(=O)C2=C1CC([C@H]1Oc3ccccc3S(=O)(=O)N3CCC[C@@H]13)=CC2`, the composite z-score in the assay with Albumin (Bos taurus) was 0.0895; in assay [2] it was -0.0918; in assay [3], -0.0485; in assay [4], -0.248; in assay [5] it was -0.227; in assay [6] it was -0.247. Moreover, the composite z-score is 0.13 in the assay on Sam68 (KHDRBS1); 0.121 in assay [7]; 0.0457 in assay [8]; -0.105 in [9]; 0.154 in assay [10]; -0.263 in assay [11]. In addition, the composite z-score in assay [12] was -0.472; in assay [13], 0.316; in assay [14] it was 0.669; in the assay on Lefty1, 0.132; in [16] it was 0.145. For the same compound, the composite Z-score in [1] is 0.506 (inactive). Also, the z-score is -1.32 in assay [15] and -1.49 (inactive) in [17].

Take `COC(=O)[C@@]1(Cc2ccc(F)cc2)[C@H]2c3cc(C(=O)N4CCCC4)n(Cc4ccccn4)c3C[C@H]2CN1C(=O)c1ccccc1`: the composite z-score in the assay with Albumin (Bos taurus) came out at 0.0228; in assay [2] it was 0.547; in assay [3], 0.417; in assay [4], 0.482; in [5], 2.95; in [6] it was 0.382. Also, the composite z-score with Sam68 (KHDRBS1) was 1.17; in assay [7] it was -0.22; in [8] it was 0.627; in assay [9], 1.58; in assay [10], 1.25; in assay [11], 1.01. Besides, the composite z-score in [12] is 0.903; in assay [13], 0.37; in assay [14] it was -0.453; in the assay with Lefty1 it was -0.2; in [16], -0.128. Moreover, in assay [1], the composite Z-score was -0.104 (inactive). The z-score in assay [15] was -0.0238; in [17], 1.1 (inactive).

For `C[N+](C)(C)CCCCNC(=O)[C@H]1C[C@H]2C(=O)N[C@@H](Cc3ccccc3)C(=O)N2[C@H]1c1cccc(OCCO)c1`, the composite z-score was -1.43 with Albumin (Bos taurus); 0.0401 in [2]; -0.1 in [3]; 0.542 in assay [4]; 1.71 in assay [5]; 1.3 in assay [6]. Also, the composite z-score was 0.669 in the assay with Sam68 (KHDRBS1); 1.5 in [7]; 1.1 in assay [8]; 2.93 in [9]; 0.566 in assay [10]; 0.193 in assay [11]. Besides, the composite z-score in [12] was 0.578; in assay [13], 1.48; in [14] it was 1.87; in the assay with Lefty1 it was 1.69; in assay [16] it was -0.4. In addition, the composite Z-score in assay [1] is 0.466 (inactive). Besides, the z-score in assay [15] is -0.243; in [17], -0.598 (inactive).

Take `COC(=O)[C@@]1(Cc2ccc(F)cc2)[C@H]2c3cc(C(=O)N4CCCC4)n(CCc4ccccn4)c3C[C@H]2CN1C(=O)c1ccccc1`: the composite z-score came to 0.634 in the assay with Albumin (Bos taurus); 0.0488 in assay [2]; 0.186 in assay [3]; 0.852 in [4]; 2.13 in assay [5]; 0.233 in [6]. Further, the composite z-score in the assay on Sam68 (KHDRBS1) is 0.0315; in [7] it was -0.163; in assay [8], 0.222; in [9], 0.272; in assay [10] it was 0.786; in assay [11], 0.754. Besides, the composite z-score in assay [12] is 0.97; in assay [13], -0.227; in [14] it was -0.418; in the assay with Lefty1, -1.03; in assay [16], 1.01. In addition, the composite Z-score in [1] was 0.191 (inactive). Also, the z-score is 0.622 in [15] and 0.458 (inactive) in [17].

Consider `C=C(COC)C(=O)CC[C@H](OC(=O)c1cccnc1)c1ccc(OCCO)cc1`, for which the composite z-score in the assay with Albumin (Bos taurus) was -0.286; in assay [2] it was 0.201; in [3] it was -0.128; in assay [4] it was 0.665; in assay [5], 0.709; in assay [6] it was 1.53. For the same compound, the composite z-score in the assay on Sam68 (KHDRBS1) was 1.14; in assay [7], 0.563; in assay [8], 0.293; in assay [9], -0.108; in assay [10] it was 0.355; in assay [11], -0.172. For the same compound, the composite z-score in assay [12] is 0.637; in assay [13] it was 1.07; in assay [14], 0.893; in the assay on Lefty1, 1.63; in assay [16], 0.73. In addition, in assay [1], the composite Z-score is 0.509 (inactive). Also, the z-score in assay [15] was -0.747; in assay [17] it was -2.23 (inactive).

The record behind these values is PubChem BioAssay.
